Screening data from PubChem BioAssay.
D1 PAM – human D1 dopamine receptor positive modulation | HEK293 TREx D1 cells, calcium flux, dopamine EC20 potentiation | potentiation, % at 10 µM | 0.036% of 360,000 active | AID 504651; in the data active = potentiation above about 30%
Target sequence (P21728 whole entry, looked up): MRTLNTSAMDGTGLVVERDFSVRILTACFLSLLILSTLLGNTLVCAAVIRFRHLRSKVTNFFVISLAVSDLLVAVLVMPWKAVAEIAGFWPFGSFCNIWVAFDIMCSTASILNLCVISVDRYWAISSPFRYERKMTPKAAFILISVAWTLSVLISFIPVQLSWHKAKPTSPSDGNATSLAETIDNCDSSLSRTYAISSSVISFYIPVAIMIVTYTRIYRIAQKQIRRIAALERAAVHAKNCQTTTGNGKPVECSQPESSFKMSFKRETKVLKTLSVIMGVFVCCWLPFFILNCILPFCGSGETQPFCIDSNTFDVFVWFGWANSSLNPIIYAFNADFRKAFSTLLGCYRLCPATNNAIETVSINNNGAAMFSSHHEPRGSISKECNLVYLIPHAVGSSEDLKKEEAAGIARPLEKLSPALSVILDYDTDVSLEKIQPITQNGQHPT
GRP78 ERSR act – induces the endoplasmic reticulum stress response in human glioma cells. U87-MG GRP78 promoter luciferase reporter, 16 h. Potency, µM, hits mostly activators. 0.02% of 420,000 active; active = well fitted activation curve with a large enough effect; also: series mostly up to about 76 µM; nearly all actives have a fitted effect of over 35% in size
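Stably transfected U87-MG glioma cells carrying a GRP78-based luciferase sensor; 16 h compound incubation. Luminescence end-point read 10 min after Bright-Glo addition at room temperature.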
D1 antag – antagonists of human D1 dopamine receptor; P21728; HEK293 TREx D1 cells, calcium flux, dopamine EC80; stronger effect = lower value; activity change, negative = inhibition, % at 10 µM; 3.2% of 360,000 active; in the data active = activity change below about -30%
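Kinetic fluorescence of a calcium dye serves as the read-out. D1-expressing Hek293 Trex cells, induced overnight at 30 C, are exposed to compound for 180 s before an EC80 dopamine addition, then read 180 s further.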
TRHR PAM – TRH receptor (human) allosteric enhancement. P34981. TRHR cells, fluo-8 calcium fluorescence, EC20 TRH enhancement. enhancement, % at 2 µM. 0.66% of 360,000 active; in the data active = enhancement above about 30%
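Enhancer read-out: after compound pinning and an initial kinetic agonist-mode read, an EC20 of TRH (10 nM final) was injected and fluo-8 calcium signal (Ex 480/Em 530) followed at 1 s/cycle for 100 cycles in TRHR-expressing cells.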
TRHR ag – agonists of human TRH receptor. AID 493084. P34981. 0.18% of 360,000 active. activation, % at 2 µM. TRHR cells, calcium flux fluo-8, FDSS agonist mode
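In this calcium-flux screen, cells bearing human TRHR are dye-loaded with fluo-8, baselined for 10 cycles, then exposed to library compounds; positive kinetic calcium responses during the agonist phase mark hits, with TRH as control.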
D1 agonist – human D1 receptor agonism. P21728. 1% of 360,000 active. HEK293 T-REx D1 cells, calcium flux, agonist mode. activation, % at 2 µM
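Agonism was scored from calcium flux recorded over 180 s (1 read/s) after pintool compound addition, following a 10-cycle baseline. Cells were inducible force-coupled HEK293 TREx D1, plated overnight at 30 C and loaded with no-wash calcium dye.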
Each line names hits and unclear results; the compound was inactive in the other large screens. Only some compounds are listed: those with a hit (about 4% of all), similar ones and a draw of the others. Rule as the data show it, unless noted: active = activation above about 30%; inactive = the rest.

C/C=C/C=C/C(=O)N1CC2(CC(c3cccc(NC(=O)/C=C/C)c3)=NO2)C[C@@H]1C(N)=O (some centres not stated)	none
COC(=O)N1C(=O)[C@](c2ccsc2)(C(C)C)N1C(=O)OC	D1 antag -67
Cc1ccc(NC(=O)Nc2ccc3snnc3c2)cc1C	none
c1ccc(COc2ccccc2CNc2nn[nH]n2)cc1	D1 antag -75
COC(=O)c1ccc(/C=C/C(=O)c2ccc(OC)c(OC)c2)cc1	GRP78 ERSR act inconclusive, TRHR PAM 35.5
CO/N=C(/c1nonc1N)N1CCN(c2ccc([N+](=O)[O-])cc2)CC1	none
COC(=O)c1ccccc1NC(=O)Cn1cnc2c(cnn2-c2ccc(C)c(C)c2)c1=O	none (no result: D1 PAM, D1 antag, TRHR PAM, TRHR ag, D1 agonist)
C/C=C(\C)C(=O)Nc1cccc(C2=NOC3(C2)C[C@H](C(N)=O)N(C(=O)c2cc([N+](=O)[O-])cc([N+](=O)[O-])c2)C3)c1 (some centres not stated)	D1 antag -64
O=C1N(Cc2cccc(Cl)c2)C[C@@H]2C[C@@H](c3cccc4ncccc34)N3CCC[C@@]123	D1 antag -35
CC1CCCCC1NC(=O)c1cccc(N2C(=O)C3C4C=CC(C4)C3C2=O)c1 (configuration not stated)	none
CCCCCCc1cc2cc(S(=O)(=O)c3ccc(F)cc3)c(=O)oc2cc1O	none
COc1cccc(CNC(=O)c2cc(=O)[nH]c3ccc(S(=O)(=O)N4CCCC4)cc23)c1	none
COc1ccc(C(=O)NCC(=O)OCC(=O)N2CCCc3ccccc32)cc1	TRHR PAM 37
Cc1cc(C(=O)CSc2nnc(-c3cccnc3)n2-c2ccccc2F)c(C)n1C	none
Cc1c(C(=O)N2CCc3ccccc3C2)sc2nc(-c3ccccc3)cn12	none
Cc1noc(C)c1CSCC(=O)N(C)CC(=O)Nc1ccc(Cl)cc1	D1 antag -44.2
Cc1c(NC(=O)c2cc(-n3cnnc3)ccc2Cl)cccc1-c1nc2ccccc2o1	D1 antag -44
CC(C)CNc1nc(=S)nc(N(C)C)[nH]1	none
COc1ccc(-n2c(=O)c(CCC(=O)N3CCN(c4cccc(OC)c4)CC3)nc3ccccc32)cc1	none (no result: D1 PAM, D1 antag, TRHR PAM, TRHR ag, D1 agonist)
CCC(C(=O)NC1CCCCC1)N(CC1CCCO1)C(=O)CNS(=O)(=O)c1ccc(OC)cc1 (configuration not stated)	none
Nc1ccc(Cn2ccc3c4c(N)nc(N)nc4ccc32)cc1	none (no result: D1 PAM, D1 antag, TRHR PAM, TRHR ag, D1 agonist)
O=C(COc1ccccc1)Nc1nnc(-c2ccccc2Cl)o1	none (no result: D1 PAM, D1 antag, TRHR PAM, TRHR ag, D1 agonist)
O=C(c1cc2cc(F)ccc2[nH]1)N1CCCC(Nc2ccc(F)cc2)C1 (configuration not stated)	D1 antag -35
Cc1cc(/C=C2\SC(=S)N(Cc3ccco3)C2=O)c(C)n1-c1ccccc1	D1 agonist 30.7
Cc1cc(Nc2ccccc2Cl)n2nc(-c3ccco3)nc2n1	none
Nn1c(Cc2cccc3ccccc23)nnc1SCCOc1ccc(F)cc1	D1 antag -98.4
CC1CC(N(C(=O)c2ccco2)c2ccccc2)c2ccccc2N1C(=O)c1ccco1 (configuration not stated)	none
COc1ccc(-c2nc(CS(=O)(=O)CC(=O)NC3CCC(C)CC3)c(C)o2)cc1 (configuration not stated)	D1 antag -33.2, D1 agonist 30.8
Cc1ccc(C)c(N2CCN(CCCNC(=O)Cn3cccc3C(=O)c3ccccc3C)CC2)c1	D1 antag -36
CCOc1ccc(NC(=O)CN2C(=O)NC3(CCCC3)C2=O)cc1S(=O)(=O)N1CCCCC1	none
COc1ccc(/C(C)=N/Nc2cccc(C(=O)O)c2)cc1OC	none
C=CCOC(=O)C1=C(C)NC(C)=C(C(=O)OCC=C)C1c1ccco1	D1 antag -30
FC(F)(F)c1cc(CCN2CCNC[C@H]2Cc2cccc3ccccc23)cc(C(F)(F)F)c1	D1 agonist 45
O=C(CSc1nc2c(c(=O)n1-c1ccc(Cl)cc1)SCC2)NCC1CCCO1 (configuration not stated)	D1 antag -32
C=CCN1CCc2cc(O)c(O)cc2[C@H](c2ccccc2)C1	none (no result: D1 PAM, D1 antag, TRHR PAM, TRHR ag, D1 agonist)
CSCC[C@H](NC(=O)N1CCn2c1nc1ccccc12)C(=O)NCC1CCCO1 (some centres not stated)	none
O=C(COc1ccccc1Cl)Nc1ccc(N2CCCC2)cc1	none
N[C@H](CSCc1ccccc1)C(=O)Nc1ccc([N+](=O)[O-])cc1	D1 antag -33.4
Cc1ccc2nc(CSc3nc(C)nc4c3oc3ccccc34)[nH]c2c1	none (no result: D1 PAM, D1 antag, TRHR PAM, TRHR ag, D1 agonist)
O=C(NCC1CCCN1S(=O)(=O)c1cccs1)c1cccc(Cl)c1 (configuration not stated)	D1 antag -32
